# A number with no mark means an inactive call. The list shows a part of the results. Activity calls are given as the source filed them.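 The calls were made as follows, unless noted: active = inhibition above the mean plus 3 SD of solvent-only control wells, limit set per screening run (cut at about 16% in these data); inactive = the rest.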
# Legend:
# [1] = KLF5 expression inhibitors, confirmation, DLD-1 cells, luminescence (AID 1834;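 active = inhibition above a set limit taken from the earlier primary screen, cut at about 63% in these data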;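 also: 0% = DMSO wells and 100% = LY294002 at 200 µM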); details: DLD-1 KLF5 promoter firefly luciferase reporter, at 4 µM, stronger effect = higher value
# [2] = cytotoxicity in rat IEC-6 cells, cytotoxicity control for KLF5 inhibitor project, cell-based, luminescence, triplicate (AID 1905; in the data active = inhibition above about 23%;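 also: cells exposed to compounds for 48 hours before viability read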); details: IEC-6 rat intestinal cells, viability luminescence; at 4 µM; stronger effect = higher value
# [3] = molecular target: Insulin-degrading enzyme (Homo sapiens) (UniProt P14735); assay: human IDE inhibitors in live cells, confirmation, fluorescence polarization, HEK cells, FAbetaB substrate (AID 435028;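 active = mean inhibition across triplicate wells above the cutoff set by the earlier primary insulin-degrading enzyme screen, cut at about 16% in these data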;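 also: 0% = DMSO wells and 100% = 60 µM reference IDE inhibitor Ii1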); details: FAbetaB cleavage, at 5.59 µM, stronger effect = higher value
# Chain of Insulin-degrading enzyme (Homo sapiens) (P14735 whole entry, looked up): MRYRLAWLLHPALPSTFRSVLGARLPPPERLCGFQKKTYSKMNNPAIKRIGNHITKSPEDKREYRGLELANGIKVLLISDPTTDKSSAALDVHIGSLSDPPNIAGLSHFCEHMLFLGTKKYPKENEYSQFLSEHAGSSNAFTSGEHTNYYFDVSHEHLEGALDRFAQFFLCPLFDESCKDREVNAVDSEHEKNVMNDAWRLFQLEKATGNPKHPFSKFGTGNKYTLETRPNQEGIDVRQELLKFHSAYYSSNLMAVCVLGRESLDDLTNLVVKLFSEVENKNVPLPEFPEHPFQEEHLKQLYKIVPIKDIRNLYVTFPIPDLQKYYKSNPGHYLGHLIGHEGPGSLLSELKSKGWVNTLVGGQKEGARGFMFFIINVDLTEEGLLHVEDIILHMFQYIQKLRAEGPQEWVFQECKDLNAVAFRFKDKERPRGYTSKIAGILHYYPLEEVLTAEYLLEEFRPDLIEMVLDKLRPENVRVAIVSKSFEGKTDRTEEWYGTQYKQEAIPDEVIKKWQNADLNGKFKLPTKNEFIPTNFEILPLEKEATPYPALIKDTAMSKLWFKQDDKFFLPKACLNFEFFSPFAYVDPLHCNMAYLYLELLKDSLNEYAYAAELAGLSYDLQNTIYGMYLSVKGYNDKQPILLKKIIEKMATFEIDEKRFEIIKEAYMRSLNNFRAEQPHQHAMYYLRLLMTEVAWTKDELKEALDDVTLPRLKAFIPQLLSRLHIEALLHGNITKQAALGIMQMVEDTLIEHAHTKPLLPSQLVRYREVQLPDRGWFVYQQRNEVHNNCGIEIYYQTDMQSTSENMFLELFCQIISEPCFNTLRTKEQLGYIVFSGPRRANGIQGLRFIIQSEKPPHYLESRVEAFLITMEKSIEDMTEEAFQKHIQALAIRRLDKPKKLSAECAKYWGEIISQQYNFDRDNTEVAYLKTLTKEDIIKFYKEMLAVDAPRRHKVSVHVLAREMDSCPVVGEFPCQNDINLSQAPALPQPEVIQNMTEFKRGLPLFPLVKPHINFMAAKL
# [4] = cytotoxicity in HEK cells, cytotoxicity control for IDE inhibitor project, cell-based, luminescence (AID 449730; in the data active = inhibition above about 22%;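 also: 0% = vehicle wells and 100% = reference cytotoxic drug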); details: HEK293 cytotoxicity, ATP luminescence; at 5.59 µM; stronger effect = higher value
# [5] = growth loss of phage-infected E. coli expressing H. pylori AddAB, confirmation, AddAB inhibitor project, absorbance, E. coli V3065, T4 phage, triplicate (AID 488942;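 active = mean inhibition above a set limit taken from the earlier primary screen, cut at about 13% in these data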;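 also: higher means less bacterial growth since AddAB block lets phage replicate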); details: OD, at 11.9 µM, stronger effect = higher value, T4 phage with gene 2 nonsense mutations
# [6] = growth loss of RecBCD+ E. coli with mutant T4 phage, counter-screen for AddAB inhibitor project, absorbance, V66 E. coli (AID 488955;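 active = mean inhibition above the mean of solvent-only control wells plus 3 SD, cut at about 4% in these data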;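 also: optical density read after an 18 h incubation at 37 °C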); details: OD growth, at 11.9 µM, stronger effect = higher value
# [7] = bacterial viability inhibition counter-screen, confirmation, counter-screen for AddAB inhibitor project, absorbance (AID 488956; in the data active = inhibition above about 25%); details: absorbance (AddAB counterscreen), at 11.9 µM, stronger effect = higher value
# [8] = STAT3 reporter inhibitors, retest of hits, confirmation, U3A cells, luciferase, luminescence (AID 1265;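 active = inhibition above the hit cutoff computed for the primary STAT3 screen, cut at about 44% in these data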;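 also: 0% = IL-6 plus DMSO and 100% = IL-6 plus nifuroxazide control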); details: IL-6 STAT3 luciferase reporter, at 5.7 µM, stronger effect = higher value, cell line lacks STAT1
# [9] = NF-kB reporter inhibitors in human cells, confirmation, counter-screen for STAT3 inhibitor project, cell-based, HEK293T, luciferase, TNF-alpha stimulus (AID 1308;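 active = inhibition above the mean of solvent-only control wells plus 3 SD, cutoff set per campaign, cut at about 13% in these data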;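 also: 0% = TNF-alpha with DMSO and 100% = TNF-alpha with MG high control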); details: TNF-alpha induced, at 5.7 µM, stronger effect = higher value
# [10] = STAT1 reporter inhibitors, IFN-gamma induced, confirmation, counter-screen for STAT3 inhibitor project, cell-based, NIH 3T3, luciferase luminescence (AID 1317); details: NIH 3T3 STAT1-luciferase reporter, at 5.7 µM, stronger effect = higher value;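 also: 0% = DMSO with IFN-gamma and 100% = nifuroxazide control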
# [11] = STAT1 signaling activators, confirmation, cell-based, HTS, luciferase reporter (AID 1262;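 active = activation above a set limit carried over from the earlier primary STAT1 screen, cut at about 140% in these data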;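 also: simple ratio to median IFN-gamma plus DMSO wells so 0% means no light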); details: NIH 3T3 STAT1-luciferase reporter, IFN-gamma potentiation, luminescence; at 5.7 µM; stronger effect = higher value; 100% = IFN-gamma EC80 alone, no compound
# [12] = NF-kB reporter activators, TNF-alpha stimulated, counter-screen for STAT1 activator project, cell-based, HEK293T, luciferase luminescence (AID 1306;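 active = activation above the mean of solvent-only control wells plus 3 SD, set per campaign, cut at about 130% in these data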;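 also: TNF-alpha given at a submaximal dose yielding about 80% of full reporter signal; values are well signal over median control so 100% means no change and 0% no light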); details: at 5.7 µM, stronger effect = higher value, 100% = TNF-alpha with vehicle only
# [13] = molecular target: Signal transducer and activator of transcription 3 (Homo sapiens) (UniProt P40763); assay: STAT3 reporter activation by STAT1 hits, confirmation, counter-screen for STAT1 activator project, U3A cells, luciferase, luminescence (AID 1316;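 active = activation above the solvent-only control well mean plus 3 SD, set per plate batch, cut at about 110% in these data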;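 also: 0% = no luminescence and 100% = median IL-6 plus DMSO wells; higher means more STAT3 reporter activation so hits are non-selective activators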); details: IL-6, luminescence, at 5.7 µM, stronger effect = higher value, 100 = IL-6 alone, no compound effect, cells lack STAT1
# [14] = tested on: DAF-12 nuclear receptor (Heterodera glycines), GAL4-LBD fusion; assay: H. glycines DAF-12 receptor agonists, confirmation, cell-based, luminescence, HEK293, GAL4-LBD fusion (AID 743050;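 active = mean activation over triplicate wells above the hit cutoff derived from the earlier primary screen, cut at about 11% in these data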;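 also: 0% = DMSO low control and 100% = 2 mM sodium butyrate high control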); details: HEK293 GAL4-hgDAF12 luciferase reporter, agonist mode; at 6.8 µM; stronger effect = higher value; percent of butyrate response
# [15] = molecular target: Oxysterols receptor LXR-beta (Homo sapiens) (UniProt P55055); assay: LXR agonists, Gal4 luciferase reporter, confirmation, counter-screen for hgDAF-12 agonist project, cell-based, luminescence, HEK293, H. glycines campaign (AID 743051;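 active = mean activation of the triplicate above a set limit carried over from the primary screen, none filed active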); details: 24 h, at 6.8 µM, stronger effect = higher value
# Chain of Oxysterols receptor LXR-beta (Homo sapiens) (P55055 whole entry, looked up, the tested form may be a part): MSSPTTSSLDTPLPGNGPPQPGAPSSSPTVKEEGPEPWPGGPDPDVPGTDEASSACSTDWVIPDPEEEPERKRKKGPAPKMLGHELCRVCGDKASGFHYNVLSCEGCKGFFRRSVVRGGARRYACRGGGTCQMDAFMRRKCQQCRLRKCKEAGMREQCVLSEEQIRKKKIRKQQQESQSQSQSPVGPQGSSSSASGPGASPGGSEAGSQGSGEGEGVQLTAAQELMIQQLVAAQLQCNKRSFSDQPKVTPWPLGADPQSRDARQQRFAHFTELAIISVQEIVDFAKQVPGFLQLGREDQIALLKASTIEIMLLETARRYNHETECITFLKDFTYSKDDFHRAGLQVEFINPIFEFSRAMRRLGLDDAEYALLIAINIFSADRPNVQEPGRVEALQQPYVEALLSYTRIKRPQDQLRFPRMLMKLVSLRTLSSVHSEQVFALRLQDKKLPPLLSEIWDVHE
# [16] = molecular target: Neuropeptide Y receptor type 2 (Homo sapiens) (UniProt P49146); assay: NPY-Y2 potentiators or agonists, confirmation, cell-based (AID 1539; in the data active = activation above about 33%); details: cell-based NPY-Y2 potentiator/agonist assay; at 3.6 µM; stronger effect = higher value
# Chain of Neuropeptide Y receptor type 2 (Homo sapiens) (P49146 whole entry, looked up): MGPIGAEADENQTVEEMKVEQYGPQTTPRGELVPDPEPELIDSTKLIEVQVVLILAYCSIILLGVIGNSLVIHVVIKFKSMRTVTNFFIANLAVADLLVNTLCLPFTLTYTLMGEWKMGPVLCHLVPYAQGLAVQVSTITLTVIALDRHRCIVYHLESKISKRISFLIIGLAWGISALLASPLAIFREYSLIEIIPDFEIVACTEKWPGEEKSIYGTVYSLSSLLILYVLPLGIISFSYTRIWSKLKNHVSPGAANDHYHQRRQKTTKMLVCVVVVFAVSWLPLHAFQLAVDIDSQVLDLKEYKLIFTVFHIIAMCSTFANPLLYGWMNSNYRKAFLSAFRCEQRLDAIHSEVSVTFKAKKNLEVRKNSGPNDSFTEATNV
# [17] = molecular target: Neuropeptide Y receptor type 1 (Homo sapiens) (UniProt P25929); assay: NPY-Y1 potentiators or agonists, counter-screen for NPY-Y2 potentiator project, cell-based, fluorescence (AID 1651; in the data active = activation above about 45%;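 also: cells stimulated with submaximal NPY then isoproterenol with phosphodiesterase inhibitor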); details: Y1 HEK293-CNG cells, membrane potential fluorescence; at 3.6 µM; stronger effect = higher value
# Chain of Neuropeptide Y receptor type 1 (Homo sapiens) (P25929 whole entry, looked up): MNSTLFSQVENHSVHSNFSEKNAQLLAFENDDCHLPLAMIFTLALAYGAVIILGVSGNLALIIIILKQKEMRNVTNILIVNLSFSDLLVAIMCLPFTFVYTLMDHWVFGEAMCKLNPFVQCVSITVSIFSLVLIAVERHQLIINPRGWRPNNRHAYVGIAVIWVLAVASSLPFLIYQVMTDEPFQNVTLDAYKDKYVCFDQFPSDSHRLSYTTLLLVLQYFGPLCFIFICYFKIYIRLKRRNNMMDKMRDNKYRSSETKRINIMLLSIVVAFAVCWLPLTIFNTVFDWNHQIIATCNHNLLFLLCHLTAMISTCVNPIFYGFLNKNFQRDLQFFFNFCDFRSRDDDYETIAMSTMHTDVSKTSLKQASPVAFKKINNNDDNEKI
# [18] = molecular target: Neuropeptide Y receptor type 1 (Homo sapiens) (UniProt P25929); assay: NPY-Y1 direct agonists, selectivity assay for NPY-Y2 potentiator project, cell-based, fluorescence (AID 1702;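 active = activation above the mean of DMSO-only control wells plus 3 SD, cut at about 18% in these data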;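 also: cells stimulated with 1 µM isoproterenol plus the PDE inhibitor Ro 20-1724; 0% = isoproterenol with DMSO and no NPY and 100% = 40 nM NPY; Y1 agonists lower the membrane potential dye signal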); details: HEK293 Y1-CNGC, membrane potential fluorescence, agonism; at 3.6 µM; stronger effect = higher value
# [19] = CNGC cAMP sensor activity inhibitors, counter-screen for NPY-Y2 potentiator project, cell-based, HEK293-CNG parental, membrane potential fluorescence (AID 1703;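 active = inhibition above the control-well mean plus 3 SD of those wells, cut at about 22% in these data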;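 also: 0% = DMSO with isoproterenol and 100% = DMSO without isoproterenol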); details: isoproterenol cAMP, at 3.6 µM, stronger effect = higher value
# [20] = molecular target: Neuropeptide Y receptor type 2 (Homo sapiens) (UniProt P49146); assay: NPY-Y2 direct agonists, counter-screen for NPY-Y2 potentiator project, cell-based, fluorescence (AID 1710;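 active = activation above the mean of solvent-only control wells plus 3 SD, cut at about 10% in these data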;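 also: cells stimulated by isoproterenol with no NPY added so direct agonism is tested; 0% = DMSO with isoproterenol alone and 100% = NPY at EC100 plus isoproterenol; agonism lowers probe fluorescence through less cAMP and CNG channel opening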); details: HEK293 Y2/CNGC cells, membrane potential fluorescence, agonist mode; at 3.6 µM; stronger effect = higher value
# [21] = tested on: transactivating tegument protein VP16 (Human herpesvirus 1); assay: VP16 transactivation reporter inhibitors, counter-screen for SRC2 inhibitor project, cell-based, luminescence, single concentration (AID 652007; in the data active = inhibition above about 36%); details: cell-based VP16 transactivation luciferase reporter, at 8.9 µM, stronger effect = higher value
# [22] = molecular target: Nuclear receptor coactivator 2 (Homo sapiens) (UniProt Q15596); assay: SRC2 coactivator transcriptional activity inhibitors, confirmation, cell-based, luminescence, HEK293, triplicate (AID 652008;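 active = mean inhibition above 46.5%, the solvent-only control mean plus 3 SD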;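 also: 0% = DMSO-treated cells and 100% = Gossypol at 36 µM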); details: HEK293 GAL4-SRC2 luciferase reporter, at 8.9 µM, stronger effect = higher value
# Chain of Nuclear receptor coactivator 2 (Homo sapiens) (Q15596 whole entry, looked up, the tested form may be a part): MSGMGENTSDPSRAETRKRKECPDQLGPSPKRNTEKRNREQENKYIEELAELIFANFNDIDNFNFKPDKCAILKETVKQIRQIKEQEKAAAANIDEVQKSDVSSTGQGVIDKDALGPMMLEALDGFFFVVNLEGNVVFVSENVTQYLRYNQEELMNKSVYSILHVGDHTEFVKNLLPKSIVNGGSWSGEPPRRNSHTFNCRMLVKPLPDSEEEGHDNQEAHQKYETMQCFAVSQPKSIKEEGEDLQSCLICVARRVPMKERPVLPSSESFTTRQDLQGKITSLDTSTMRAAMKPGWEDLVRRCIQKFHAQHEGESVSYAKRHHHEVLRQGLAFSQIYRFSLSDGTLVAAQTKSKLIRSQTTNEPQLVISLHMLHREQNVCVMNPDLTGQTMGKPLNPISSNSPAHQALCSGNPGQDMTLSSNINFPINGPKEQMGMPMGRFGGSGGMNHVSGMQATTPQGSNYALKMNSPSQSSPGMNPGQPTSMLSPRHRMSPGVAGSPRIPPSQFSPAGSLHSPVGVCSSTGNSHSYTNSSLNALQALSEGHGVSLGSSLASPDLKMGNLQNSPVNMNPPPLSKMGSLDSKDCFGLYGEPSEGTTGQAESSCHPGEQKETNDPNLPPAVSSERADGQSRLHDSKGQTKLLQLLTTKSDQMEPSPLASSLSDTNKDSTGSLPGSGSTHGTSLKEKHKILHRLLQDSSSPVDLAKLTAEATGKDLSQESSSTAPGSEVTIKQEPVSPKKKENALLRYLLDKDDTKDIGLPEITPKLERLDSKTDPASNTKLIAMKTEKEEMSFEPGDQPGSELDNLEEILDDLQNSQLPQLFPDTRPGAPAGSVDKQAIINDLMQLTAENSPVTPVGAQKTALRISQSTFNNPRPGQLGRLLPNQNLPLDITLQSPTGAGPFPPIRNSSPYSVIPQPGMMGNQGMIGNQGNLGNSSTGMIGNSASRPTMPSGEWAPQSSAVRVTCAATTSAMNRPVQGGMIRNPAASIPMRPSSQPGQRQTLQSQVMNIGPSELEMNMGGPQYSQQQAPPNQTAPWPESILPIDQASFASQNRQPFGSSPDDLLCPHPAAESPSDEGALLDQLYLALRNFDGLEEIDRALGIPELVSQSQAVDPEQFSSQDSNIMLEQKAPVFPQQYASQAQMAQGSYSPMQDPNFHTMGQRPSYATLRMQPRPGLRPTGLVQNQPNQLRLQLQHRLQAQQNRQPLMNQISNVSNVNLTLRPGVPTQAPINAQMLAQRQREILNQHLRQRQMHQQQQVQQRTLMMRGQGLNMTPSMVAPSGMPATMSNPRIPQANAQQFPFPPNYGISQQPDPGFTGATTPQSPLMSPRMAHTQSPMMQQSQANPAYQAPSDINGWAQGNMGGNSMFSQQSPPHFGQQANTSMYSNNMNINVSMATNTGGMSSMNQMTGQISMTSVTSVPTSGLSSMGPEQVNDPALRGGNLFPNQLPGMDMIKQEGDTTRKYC
smiles,measurement,setting,value
COc1ccc(CS(=O)/C(Cl)=C(/Cl)C(=O)Nc2ccc(OC)nc2)cc1 (stereo not drawn),inhibition,[1],97% (active)
same,inhibition,[2],63.7% (active)
CN1C(=O)/C(=C/C=C2\SCCN2C)OC1=S,inhibition,[3],86.5% (active)
same,inhibition,[4],9.01%
CCn1c(/C=C/c2ccc([N+](=O)[O-])o2)nc2ccccc2c1=O,inhibition,[5],92.8% (active)
same,inhibition,[6],12.8% (active)
same,inhibition,[7],42.1% (active)
O=C(Nc1nc2ccccc2s1)c1ccc2c(c1)OCO2,inhibition,[8],41.7%
same,inhibition,[9],10.6%
same,inhibition,[10],-93.8%
COc1cc(/C=N/O)ccc1OCc1ccc([N+](=O)[O-])cc1,activation (% of control),[11],234% (active)
same,activation (% of control),[12],131%
same,activation (% of control),[13],123% (active)
same,activation,[14],15.5% (active)
same,activation,[15],0.71%
O=C1NC(Nc2nc3ccccc3s2)(C(F)(F)F)C(=O)N1C1CCCCC1 (stereo not drawn),inhibition,[8],51.1% (active)
same,inhibition,[9],21.2% (active)
same,inhibition,[10],-9.63%
CCN(CC)c1ccc(/C=N/Nc2nc(C)cc(=O)[nH]2)cc1,inhibition,[8],37.2%
same,inhibition,[9],-2%
same,inhibition,[10],-4.6%
CCCCCc1ccc(-c2ccc(C(=O)O)cc2)nc1,inhibition,[8],22.4%
same,inhibition,[9],-6.17%
same,inhibition,[10],-71.4%
Cn1c(SCC(=O)N2CCCc3ccccc32)nc2ccccc2c1=O,inhibition,[8],49.3% (active)
same,inhibition,[9],13.7% (active)
same,inhibition,[10],22.5% (active)
Cc1cccc(-n2c(O)c(C=Nc3ccccc3N)c(=O)[nH]c2=O)c1,activation (% of control),[11],127%
same,activation (% of control),[12],118%
same,activation (% of control),[13],103%
same,activation,[14],8.36%
same,activation,[15],0.33%
Cc1ccc(-n2ncc3c(N4CCN(c5ccc(F)cc5)CC4)ncnc32)c(C)c1,inhibition,[8],46.6% (active)
same,inhibition,[9],22.4% (active)
same,inhibition,[10],14.9%
COc1ccc(C2Nc3ccccc3C(=O)N2c2ccc(Cl)cc2)cc1Cn1cc([N+](=O)[O-])cn1 (stereo not drawn),activation (% of control),[11],151% (active)
same,activation (% of control),[12],112%
same,activation (% of control),[13],120% (active)
same,activation,[14],10.6% (active)
same,activation,[15],0.5%
CN(C)S(=O)(=O)c1ccc(NC(=O)COC(=O)c2n[nH]c3ccccc23)cc1,inhibition,[8],38.2%
same,inhibition,[9],1.2%
same,inhibition,[10],8.4%
same,activation,[16],-2.42%
same,activation,[17],-36%
same,activation,[18],-29.4%
same,inhibition,[19],-6.29%
same,activation,[20],4.88%
same,inhibition,[21],-4.93%
same,inhibition,[22],16%
CC(=O)c1sc(N/N=C/c2ccc(C(C)C)cc2)nc1C,activation (% of control),[11],187% (active)
same,activation (% of control),[12],133% (active)
same,activation (% of control),[13],110%
same,activation,[14],11.8% (active)
same,activation,[15],0.5%
O=C(Nc1cccnc1)c1noc2c1CCCCC2,inhibition,[8],16.7%
same,inhibition,[9],-24.9%
same,inhibition,[10],-46.6%

# Source: PubChem BioAssay
